Experimental data: PubChem BioAssay (Tox21)
Inconclusive results are not listed. Active and inactive are the calls of the source. Calls follow the shape of the dose curve; as a rule, active = well fitted activation curve with a large enough effect in the signal ratio in the repeat runs (not every such curve was filed as active); inconclusive = weak or mixed curves, or effect the other way; inactive = no such curve, though single readings can be large or run the other way; the % refers to the signal ratio.

These compounds were tested against Peroxisome proliferator-activated receptor gamma (Homo sapiens) (UniProt P37231) (assay: qHTS assay to identify small molecule agonists of the peroxisome proliferator-activated receptor gamma (PPARg) signaling pathway (AID 743094)). Details: HEK293H PPARg-UAS-bla, beta-lactamase FRET ratio, 17 h; series mostly up to 57 µM; activation: at the top concentration.
Peroxisome proliferator-activated receptor gamma (Homo sapiens), sequence (P37231 whole entry, looked up): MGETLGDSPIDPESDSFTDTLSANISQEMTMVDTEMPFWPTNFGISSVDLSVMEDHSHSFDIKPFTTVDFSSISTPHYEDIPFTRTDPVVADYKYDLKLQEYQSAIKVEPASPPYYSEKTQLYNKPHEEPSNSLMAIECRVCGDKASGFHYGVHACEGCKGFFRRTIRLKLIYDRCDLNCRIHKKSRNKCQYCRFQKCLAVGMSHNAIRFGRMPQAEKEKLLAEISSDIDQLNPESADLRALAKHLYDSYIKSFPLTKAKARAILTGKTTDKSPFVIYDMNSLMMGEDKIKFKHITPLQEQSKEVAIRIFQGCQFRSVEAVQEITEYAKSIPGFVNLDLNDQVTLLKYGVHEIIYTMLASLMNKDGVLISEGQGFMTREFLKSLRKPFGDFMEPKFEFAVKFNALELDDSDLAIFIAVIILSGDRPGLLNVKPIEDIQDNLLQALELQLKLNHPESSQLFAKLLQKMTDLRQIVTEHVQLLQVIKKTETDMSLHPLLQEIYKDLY
Text: U.S. Tox21 Program National Center for Advancing Translational Sciences [NCATS] NIH Chemical Genomics Center [NCGC] U.S. Environmental Protection Agency [EPA] National Institutes of Environmental Health Sciences [NIEHS] National Toxicology Program [NTP] U.S. Food and Drug Administration [FDA] Tox21 Assay Overview: The peroxisome proliferator-activated receptors (PPARs) are lipid-activated transcription factors of the nuclear receptor superfamily with three distinct subtypes namely PPAR alpha, PPAR delta (also called PPAR beta) and PPAR gamma (PPARg). All these subtypes heterodimerize with Retinoid X receptor (RXR) and these heterodimers regulate transcription of various genes. PPAR-gamma receptor (glitazone receptor) is involved in the regulation of glucose and lipid metabolism. To identify the compounds that activate PPAR-gamma signaling, GeneBLAzer PPAR gamma UAS-bla HEK293H cell line (Invitrogen, Carlsbad, CA, USA) containing a beta-lactamase reporter gene under control of the control of an upstream activator sequence (UAS) stably integrated into HEK293H cells was used to screen Tox21 compound library.
Tox21 Assay Protocol Summary: PPARg-bla cells were dispensed at 3000 cells/6uL/well in 1536-well black wall/clear bottom plates using a Multidrop Combi (Thermo Fisher Scientific, Waltham, MA) dispenser. After the assay plates were incubated at 37C and 5% CO2 for 5 h, 23 nL of compounds dissolved in DMSO, positive controls or DMSO only was transferred to the assay plate by a Pintool station (Kalypsys, San Diego, CA). The assay plates were incubated at 37C for 17 h. After 1 uL of LiveBLAzerTM B/G FRET substrate was added using a Bioraptr Flying Reagent Dispenser (FRD) workstation (Beckman Coulter, Indianapolis, IN, USA), the plates were incubated at room temperature for 1 h, and fluorescence intensity was measured by an Envision plate reader (PerkinElmer, Shelton, CT).
% is scaled to controls: 0 for no effect and ±100 for the full control effect.

Row | Compound | activation | Potency
1 | CCOC(=O)C1(c2ccccc2)CCCN(C)CC1 (stereo not given) | 1.27% (inactive) | 
2 | CCCCNC(C)(C)[P+](=O)O | 1.75% (inactive) | 
3 | O=C1CCCCC1CN1CCCCC1 (stereo not given) | 1.91% (inactive) | 
4 | CC(C)C[C@H](CN)CC(=O)O | 2.82% (inactive) | 
5 | Cc1nnc2n1-c1sc(Br)cc1C(c1ccccc1Cl)=NC2 | 5.7% (inactive) | 
6 | [S]=[Sb](=[S])[S][Sb](=[S])=[S] | 3.37% (inactive) | 
7 | C1CN(P2(N3CC3)=NP(N3CC3)(N3CC3)=NP(N3CC3)(N3CC3)=N2)CCO1 (stereo not given) | -6.59% (inactive) | 
8 | CC(=O)O[C@H]1CC[C@H]2[C@@H]3CCC4=CC(=O)CCC4=C3C=C[C@]12C | 0.0831% (inactive) | 
9 | NC1=NC(=O)N2CC12 (stereo not given) | 2.42% (inactive) | 
10 | C[C@H]1CC[C@]2(NC1)O[C@H]1C[C@H]3[C@@H]4CC[C@H]5C[C@@H](O)CC[C@]5(C)[C@H]4CC[C@]3(C)[C@H]1[C@@H]2C | 0.852% (inactive) | 
11 | O=C(Nc1ccccc1-c1ccc(Cl)cc1)c1cccnc1Cl | -12.9% [at 78.9 µM] (inactive) | 
12 | COC(=O)[C@H]1[C@@H](OC(=O)c2ccccc2)C[C@@H]2CC[C@H]1N2C | 1.66% (inactive) | 
13 | CCN1C[C@]2(COC)[C@H](O)C[C@H](OC)[C@@]34[C@@H]5C[C@@]6(O)[C@H](OC(=O)c7ccccc7)[C@@H]5[C@@](OC(C)=O)([C@@H]([C@H](OC)[C@H]23)[C@@H]14)[C@@H](O)[C@@H]6OC | -0.0267% (inactive) | 
14 | O=C1Nc2ccc(Cl)cc2C(c2ccccc2Cl)=NC1O (stereo not given) | -0.245% (inactive) | 
15 | c1ccccc1 | -1.08% (inactive) | 
16 | O=c1[nH]cc(N(CCCl)CCCl)c(=O)[nH]1 | -0.872% (inactive) | 
17 | C[C@]12N[C@H](Cc3ccccc31)c1ccccc12 |  | inactive
18 | CCNCC(O)c1cccc(O)c1 (stereo not given) | 5.87% [at 26.2 µM] (inactive) | 
19 | CCN(CC)C(=O)N[C@H]1C[C@@H]2c3cccc4[nH]cc(c34)C[C@H]2N(C)C1 | -4.51% (inactive) | 
20 | Cc1ccccc1-n1c(CF)nc2ccc(N)cc2c1=O | -0.534% (inactive) | 

Row | Compound | activation | Potency
21 | COC(=O)[C@@H]1[C@H]2CC[C@@H](C[C@H]1OC(=O)c1ccccc1)N2C | -2.06% (inactive) | 
22 | CN1C(=O)CC(=O)N(c2ccccc2)c2cc(Cl)ccc21 | 4.31% (inactive) | 
23 | CNC(C)C(O)c1ccc(O)cc1 (stereo not given) |  | inactive
24 | CC1(C)S[C@@H]2[C@H](N)C(=O)N2[C@H]1C(=O)O | -1.03% [at 26.2 µM] (inactive) | 
25 | CCON=O | -3.34% (inactive) | 
26 | COc1cc(C[C@H](C)N)c(OC)cc1C | -6.67% [at 78.9 µM] (inactive) | 
27 | CC[N+](C)(CC)CCOC(=O)C(O)(c1ccccc1)c1ccccc1 | 0.429% (inactive) | 
28 | C[N+]1([O-])[C@@H]2CC[C@H]1CC(OC(=O)C(CO)c1ccccc1)C2 (stereo not given in full) |  | inactive
29 | C[C@@H]1[C@@H]2Cc3ccc(O)cc3[C@@]1(C)CCN2CC1CC1 | -4.57% (inactive) | 
30 | C[C@]12C[C@H]3S[C@H]3C[C@@H]1CC[C@@H]1[C@@H]2CC[C@]2(C)[C@@H](O)CC[C@@H]12 | 1.38% [at 26.2 µM] (inactive) | 
31 | CCCCCN(C)CCC(O)(P(=O)(O)O)P(=O)(O)O | 1.23% (inactive) | 
32 | COc1ccc2c3c1O[C@H]1[C@@H](O)C=C[C@H]4[C@@H](C2)NCC[C@@]341 |  | inactive
33 | CCC1(c2ccccc2)C(=O)NC(=O)N(C(=O)c2ccccc2)C1=O (stereo not given) | -2.94% (inactive) | 
34 | CC[C@H]1[C@@H]2C[C@H]3[C@@H]4N(C)c5ccccc5[C@]45C[C@@H](C2[C@H]5O)N3[C@@H]1O (stereo not given in full) | -2.31% [at 26.2 µM] (inactive) | 
35 | CN1CSC(=S)N(C)C1 | -0.313% (inactive) | 
36 | CC(N)Cc1ccc(O)cc1 (stereo not given) | -2.96% (inactive) | 
37 | C[C@@H]([C@H](O)c1ccccc1)N(C)C | 0.519% (inactive) | 
38 | C[C@]12CC[C@@H]3c4ccc(OC(=O)N(CCCl)CCCl)cc4CC[C@H]3[C@@H]1CC[C@@H]2OP(=O)(O)O |  | inactive
39 | OC[C@@H](O)[C@H]1O[C@@H]2O[C@@H](C(Cl)(Cl)Cl)O[C@@H]2[C@H]1O | 0.561% (inactive) | 
40 | S=C(S)N1CCNCC1 | 0% (inactive) | 
